# In PubChem BioAssay AID1654 (Sanford-Burnham Center for Chemical Genomics, 2009):
# Screen size: about 290,000 compounds; about 1,500 (0.52%) were called active. The entries come from a sample that favours actives as a whole. Unmarked numbers belong to inactive results. No stated cut-off is given here; in the data, active means inhibition above about 50%; inactive means the rest.
# Target: Dual specificity protein phosphatase 3 (Homo sapiens) (UniProt P51452)
# Assay: inhibition of human DUSP3 activity – biochemical, absorbance, uHTS, primary screen (AID 1654)
# Details: recombinant VHR phosphatase, pNPP absorbance, at 13.3 µM, stronger effect = higher value
# Sequence of Dual specificity protein phosphatase 3 (Homo sapiens) (P51452 whole entry, looked up): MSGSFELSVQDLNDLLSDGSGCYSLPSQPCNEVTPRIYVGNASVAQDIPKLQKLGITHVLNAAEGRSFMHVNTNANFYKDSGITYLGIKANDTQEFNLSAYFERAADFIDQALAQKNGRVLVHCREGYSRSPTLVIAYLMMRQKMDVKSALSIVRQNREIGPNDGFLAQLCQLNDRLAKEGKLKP
row,Structure (SMILES),inhibition
1,COc1ccc2[nH]c(C(=O)N/N=C/c3cc(OC)c(OC)c(OC)c3)cc2c1,14.1%
2,COc1ccc([N+](=O)[O-])cc1N(CC(=O)Nc1ccccc1C(=O)N1CCOCC1)S(C)(=O)=O,29.6%
3,CN(C(=O)COC(=O)CNC(=O)C12CC3CC(CC(C3)C1)C2)c1ccccc1,14.5%
4,COc1ccc(S(=O)(=O)N(CC(=O)NCc2ccco2)c2ccc(F)cc2)cc1,-4.2%
5,Cc1ccc(NC(=S)N(CCN2CCCCC2)Cc2ccco2)cc1C,5.9%
6,COC(=O)c1cc(C(=O)NC(C)C2CC3CCC2C3)cc([N+](=O)[O-])c1 (configuration not stated),-11.2%
7,O=C(c1ccc(Cl)cc1)n1cnc2ccccc21,4.1%
8,CCc1ccc(N2CC(C(=O)Nc3ccc(S(=O)(=O)Nc4nccs4)cc3)CC2=O)cc1 (configuration not stated),-2.6%
9,Cc1cc(C)nc(NS(=O)(=O)c2ccc(N3C(=O)C4CCCCC4C3=O)cc2)n1 (configuration not stated),57.6% (active)
10,Cc1cc(C)c(S(=O)(=O)c2ccc(F)cc2C)c(=O)[nH]1,-16.2%
11,COc1ccccc1OCCNC(=O)CCNC(=O)c1ccccc1Cl,-2.5%
12,Fc1ccc(/C=N/n2c(COc3ccccc3)n[nH]c2=S)cc1,26.3%
13,CCCn1c(C(O)c2cc(OC)ccc2OC)nc2ccccc21 (configuration not stated),6.4%
14,CN(CC(=O)NCc1ccc(Cl)cc1)S(=O)(=O)c1cccs1,21.4%
15,CC(C)c1ccc(NC2CCCN(C(=O)c3ccncc3)C2)cc1 (configuration not stated),13.7%
16,CN(CC(=O)Nc1c(Cl)cccc1Cl)C(=O)c1ccncc1,2.5%
17,CCN1C(=NCCc2cccnc2)N[C@@H](c2ccccc2)[C@H](C(=O)OC)[C@H]1C,36%
18,O=C(Nc1nccs1)C1CCCN1S(=O)(=O)c1cccc2cccnc12 (configuration not stated),56.5% (active)
19,CCN(CC)CCCNC(=O)Cn1cnc2sc(C)c(S(=O)(=O)N3CCN(c4ncccn4)CC3)c2c1=O,7.7%
20,N#Cc1c(-c2ccccc2)nc(SCc2ccc([N+](=O)[O-])cc2)[nH]c1=O,4.1%
21,CCc1ccccc1NC(=O)/C(=C/c1ccccc1)c1ccccc1,-11.5%

row,Structure (SMILES),inhibition
1,O=c1[nH]cnc2c1c(-c1ccccc1)cn2-c1ccc(F)cc1,-6.9%
2,CC(C)Oc1ccc(C(CC(=O)N2CCOCC2)C(C)C)cc1 (configuration not stated),53% (active)
3,O=C(COc1ccc(Br)cc1F)NC1CCN(Cc2ccccc2)CC1,4.7%
4,CC1CCC2(CC1)NC(=O)N(CC(=O)c1ccc3c(c1)OCO3)C2=O (configuration not stated),5.4%
5,Cc1ccc(NC(=O)c2nc[nH]c2C(=O)N[C@@H](CCCCNC(=O)OC(C)(C)C)C(=O)OC(C)(C)C)cc1,-0.7%
6,Cc1cc(C)cc(NC(=O)C2CCCN2S(=O)(=O)c2cccc3cccnc23)c1 (configuration not stated),-42.1%
7,COc1cccc2cc(C(=O)N(C)C)c(=O)oc12,18.2%
8,CCOCCCNCc1ccc(OCc2ccc(F)cc2)c(OC)c1,23.4%
9,Cn1c(SCc2ccc(F)cc2)nnc1-c1ccncc1,53% (active)
10,O=C(Nc1ccc(S(=O)(=O)Nc2ccccn2)cc1)c1ccccc1,5.4%
11,Cc1nc(Nc2ccc3c(c2)OCCO3)c2nnn(Cc3ccccc3Cl)c2n1,18.2%
12,CC(=O)N1c2ccc(S(=O)(=O)N3CCCC(C(=O)NCc4ccc(Cl)cc4)C3)cc2CC1C (configuration not stated),52.7% (active)
13,O=C(O)C(NS(=O)(=O)c1cccc2nsnc12)c1ccccc1 (configuration not stated),13.3%
14,Cn1c(CCNS(=O)(=O)c2ccc(F)cc2)nnc1SCc1cccnc1,17%
15,Cc1cc(=O)oc2c3c(cc(OCC(=O)NCc4ccccn4)c12)OC(C)(C)CC3,-2.9%
16,O=C(CNC(=O)c1cccnc1)N/N=C/c1cc(Br)c(O)c(Br)c1,52.6% (active)
17,CCc1ccc(N2CC(C(=O)NC3=NCCS3)CC2=O)cc1 (configuration not stated),54.4% (active)
18,CCOc1ccc(N(CC(=O)NCc2ccc(OC)cc2)S(=O)(=O)c2c(C)noc2C)cc1,30.2%
19,CSc1ccccc1-c1nnc(-c2ccc(Cl)cc2)o1,25.3%
20,CCc1nnc(NC(=O)c2sc3nc(C)cc(COC)c3c2N)s1,3.9%
21,CC(=O)c1ccc(OC(=O)N2CCOCC2)cc1,1.7%

row,Structure (SMILES),inhibition
1,COc1ccc(OC)c(NC(=O)C2CCCN2S(=O)(=O)c2cccc3nsnc23)c1 (configuration not stated),19%
2,O=C(COC(=O)C1CC2C=CC1C2)Nc1ccccc1 (configuration not stated),-9.6%
3,CN(Cc1ccccc1)CC(O)COc1ccc(CNCc2cc3ccccc3s2)cc1 (configuration not stated),55.5% (active)
4,CNC(=O)COC(=O)c1cc(-c2ccc(OC)cc2)nc2ccccc12,11%
5,COc1cccc(-c2coc3cc4oc(=O)c(CC(=O)O)c(C)c4cc23)c1,57.3% (active)
6,CCC(C)c1ccccc1NC(=O)CN(C)CC(=O)Nc1ccccc1SC (configuration not stated),-2.9%
7,CCOCCCNCc1cc(Br)ccc1OCC,3%
8,COC(=O)Cc1cnc(NC(=O)CSc2nc(C(C)C)cc(=O)[nH]2)s1,-28.8%
9,CCOc1cc(C)ccc1OCc1nnc(SCC(=O)Nc2cccc(C(=O)O)c2)n1-c1ccccc1,-8.4%
10,COc1ccc(OC)c(CNC(=O)Cn2nc(C)c3c(C)n(-c4ccc(C)cc4)nc3c2=O)c1,-9%
11,CC(C)CCNC(=O)C1CCCN(S(=O)(=O)c2ccc(F)cc2)C1 (configuration not stated),53.4% (active)
12,CS(=O)(=O)C1=NN2C(=N)/C(=C\c3ccc(OCCOc4ccccc4)cc3)C(=O)N=C2S1,26.8%
13,COCCCNC(=O)C1CC(=O)N(c2ccc(C)cc2)C1 (configuration not stated),3.4%
14,N#Cc1ccccc1CN1C(=O)S/C(=C/c2cccn2-c2cccc(C(=O)O)c2)C1=O,50.3% (active)
15,CCOC(=O)c1ccc(NC(=O)c2nc[nH]c2C(=O)N[C@@H](CCCCNC(=O)OC(C)(C)C)C(=O)OC(C)(C)C)cc1,3.3%
16,Cc1ccc(-n2[nH]c(C)c(/C=N/N3C(=O)c4cccc5cccc(c45)C3=O)c2=O)cc1,20.9%
17,COc1cc2c(cc1OC)CN(C(=O)c1cc(S(=O)(=O)N3CCCCC3)ccc1Cl)CC2,8.6%
18,CCN(CC)CCNC(=O)Cn1cnc2sc(C)c(S(=O)(=O)N3CCOCC3)c2c1=O,57.3% (active)
19,CCc1ccccc1NC(=O)c1ccc2c(c1)CCN2S(C)(=O)=O,-17.9%
20,CC1CCN(C(=O)c2ccc(S(=O)(=O)Cc3cc(F)ccc3F)c([N+](=O)[O-])c2)CC1,4.1%
